Drawing on publication PMC3218832, this text covers binding signal for 15 sequences.

Among the targets are RELARELA (p65 homodimer) (Homo sapiens, UniProt Q04206 1-307); p50p50 homodimer (Homo sapiens, UniProt P19838 7-356); RELB subunit;p50 subunit (Homo sapiens;Homo sapiens, UniProt Q01201;P19838 120-401;7-356).
Test in all cases: protein binding microarray; high values mean tight binding
Common to all, as to conditions: dsDNA, one strand shown

In the next test the target is T1, p52p52 homodimer (Homo sapiens, UniProt Q00653 4-332).
T1 sequence: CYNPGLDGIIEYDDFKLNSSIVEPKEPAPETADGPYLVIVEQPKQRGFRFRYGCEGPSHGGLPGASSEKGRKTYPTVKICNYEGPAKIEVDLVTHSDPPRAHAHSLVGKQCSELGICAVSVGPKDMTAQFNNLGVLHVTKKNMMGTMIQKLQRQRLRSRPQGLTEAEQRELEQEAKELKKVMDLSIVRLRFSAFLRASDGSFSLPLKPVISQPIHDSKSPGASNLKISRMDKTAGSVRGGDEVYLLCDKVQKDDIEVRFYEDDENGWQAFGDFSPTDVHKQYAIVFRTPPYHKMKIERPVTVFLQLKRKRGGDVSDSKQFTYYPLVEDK

Test [1] concerns the target RELA (p65) subunit of heterodimer;p50 subunit (Homo sapiens;Homo sapiens, UniProt Q04206;P19838 1-307;7-356).
For test [2], the target named is RELA (p65) subunit of heterodimer;p52 subunit (Homo sapiens;Homo sapiens, UniProt Q04206;Q00653 1-307;4-332).
The next test has as its target T2, RELB subunit;p52 subunit (Homo sapiens;Homo sapiens, UniProt Q01201;Q00653 120-401;4-332).
T2 sequence 1: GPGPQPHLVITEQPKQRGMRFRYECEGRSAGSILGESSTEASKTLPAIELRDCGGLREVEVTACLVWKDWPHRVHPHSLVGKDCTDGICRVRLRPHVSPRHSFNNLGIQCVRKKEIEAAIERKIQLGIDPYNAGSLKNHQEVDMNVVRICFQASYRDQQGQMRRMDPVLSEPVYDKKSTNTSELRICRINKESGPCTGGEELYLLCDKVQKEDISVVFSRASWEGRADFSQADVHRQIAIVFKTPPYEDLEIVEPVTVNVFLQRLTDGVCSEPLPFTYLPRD
T2 sequence 2: T1 sequence

Test [3] has as its target C-Rel subunit;p50 subunit (Homo sapiens;Homo sapiens, UniProt Q04864;P19838 1-285;7-356).
In test [4] the target is T3, C-Rel subunit;p52 subunit (Homo sapiens;Homo sapiens, UniProt Q04864;Q00653 1-285;4-332).
T3 sequence 1: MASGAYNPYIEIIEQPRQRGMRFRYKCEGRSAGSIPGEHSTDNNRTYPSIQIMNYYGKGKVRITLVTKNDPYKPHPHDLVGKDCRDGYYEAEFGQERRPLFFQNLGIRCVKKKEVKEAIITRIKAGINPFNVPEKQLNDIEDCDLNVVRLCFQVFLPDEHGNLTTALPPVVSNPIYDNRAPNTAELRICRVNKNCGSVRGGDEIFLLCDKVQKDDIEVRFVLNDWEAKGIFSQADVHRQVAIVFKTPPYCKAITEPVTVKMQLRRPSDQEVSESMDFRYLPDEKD
T3 sequence 2: T1 sequence

Chain of p50p50 homodimer (P19838 7-356): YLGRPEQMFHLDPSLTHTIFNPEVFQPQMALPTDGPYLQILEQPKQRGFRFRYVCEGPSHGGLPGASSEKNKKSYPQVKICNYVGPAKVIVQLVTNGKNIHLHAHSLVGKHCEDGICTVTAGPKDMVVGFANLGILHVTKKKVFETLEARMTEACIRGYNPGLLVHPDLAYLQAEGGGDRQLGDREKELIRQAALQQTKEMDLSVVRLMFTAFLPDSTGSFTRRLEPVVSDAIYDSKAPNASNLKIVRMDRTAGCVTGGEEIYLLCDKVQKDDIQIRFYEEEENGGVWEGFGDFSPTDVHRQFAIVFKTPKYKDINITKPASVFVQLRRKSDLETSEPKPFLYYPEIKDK
Chain of RELA (p65) subunit of heterodimer;p50 subunit (Q04206 1-307, chain 1 of 2): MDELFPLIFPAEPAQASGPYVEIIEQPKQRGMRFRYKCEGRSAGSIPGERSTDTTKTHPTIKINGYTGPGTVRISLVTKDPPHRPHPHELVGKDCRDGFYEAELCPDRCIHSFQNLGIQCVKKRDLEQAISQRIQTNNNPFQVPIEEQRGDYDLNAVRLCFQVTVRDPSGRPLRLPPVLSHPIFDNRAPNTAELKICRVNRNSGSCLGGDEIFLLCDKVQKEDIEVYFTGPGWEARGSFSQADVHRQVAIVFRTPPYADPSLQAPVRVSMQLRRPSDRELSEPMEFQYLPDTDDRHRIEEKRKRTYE
Chain of RELA (p65) subunit of heterodimer;p50 subunit (P19838 7-356, chain 2 of 2): as the sequence (P19838 7-356) above
Chain of RELARELA (p65 homodimer) (Q04206 1-307): as the sequence (Q04206 1-307, chain 1 of 2) above

With AAGGGGGCCCC, the binding signal with RELARELA (p65 homodimer) is -0.0322 z-score; with p50p50 homodimer, 0.728 z-score; with p52p52 homodimer it was 0.786 z-score; in test [1], 0.441 z-score; in test [2] it was 0.981 z-score; in the test with RELB subunit;p50 subunit it was 0.694 z-score. Moreover, the results for the binding signal (with RELB subunit;p52 subunit; in test [3]; in test [4]) were 1.04 z-score, 0.532 z-score and 0.709 z-score, respectively.
As to CGATATATCCC, the binding signal with RELARELA (p65 homodimer) is 0.113 z-score; with p50p50 homodimer it was -0.443 z-score; in the test with p52p52 homodimer, -0.0767 z-score; in [1] it was -0.33 z-score; in test [2] it was -0.28 z-score; in the test with RELB subunit;p50 subunit, -0.357 z-score. In addition, the binding signal was -0.154 z-score with RELB subunit;p52 subunit, -0.427 z-score in [3] and -0.465 z-score in [4].
Regarding CGAGGCACCCT, the binding signal in the test with RELARELA (p65 homodimer) is -1.09 z-score; in the test with p50p50 homodimer, -1.16 z-score; with p52p52 homodimer it was -0.572 z-score; in test [1] it was -1.04 z-score; in test [2] it was -0.854 z-score; with RELB subunit;p50 subunit, -0.726 z-score. Besides, the binding signal with RELB subunit;p52 subunit was -0.72 z-score; in test [3], -0.919 z-score; in test [4], -1.01 z-score.
Turning to GAAGGTGCCCT, the binding signal was -0.528 z-score with RELARELA (p65 homodimer); -0.946 z-score with p50p50 homodimer; -0.486 z-score with p52p52 homodimer; -0.722 z-score in test [1]; -0.698 z-score in test [2]; -0.821 z-score in the test with RELB subunit;p50 subunit. Also, the binding signal in the test with RELB subunit;p52 subunit is -0.597 z-score; in test [3], -1.15 z-score; in [4] it was -0.907 z-score.
As for AAGAATTTCCT, the binding signal in the test with RELARELA (p65 homodimer) was 1.63 z-score; with p50p50 homodimer it was -0.591 z-score; with p52p52 homodimer it was -0.35 z-score; in [1], -0.206 z-score; in [2] it was -0.329 z-score; with RELB subunit;p50 subunit, -0.672 z-score. Further, the binding signal with RELB subunit;p52 subunit was -0.375 z-score; in test [3], 0.0204 z-score; in [4], -0.227 z-score.
As to CAAAGCGTCCT, the binding signal with RELARELA (p65 homodimer) was -0.639 z-score; with p50p50 homodimer, -1.46 z-score; with p52p52 homodimer, -0.572 z-score; in test [1], -0.956 z-score; in test [2] it was -0.873 z-score; with RELB subunit;p50 subunit, -0.99 z-score. The results for the binding signal (with RELB subunit;p52 subunit; in test [3]; in [4]) were -0.804 z-score, -1.53 z-score and -0.973 z-score, respectively.
In the case of GAGGTGGTCCT, the binding signal with RELARELA (p65 homodimer) was -0.284 z-score; in the test with p50p50 homodimer, -0.198 z-score; in the test with p52p52 homodimer it was -0.03 z-score; in [1], -0.746 z-score; in test [2] it was -0.496 z-score; in the test with RELB subunit;p50 subunit it was -0.46 z-score. In addition, the figures for the binding signal (with RELB subunit;p52 subunit; in test [3]; in test [4]) were -0.352 z-score, -1.08 z-score and -0.521 z-score, respectively.
Turning to GGGATGGCCCC, the binding signal is -0.135 z-score with RELARELA (p65 homodimer); 0.31 z-score with p50p50 homodimer; 1.6 z-score with p52p52 homodimer; 0.79 z-score in test [1]; 1.15 z-score in test [2]; 0.678 z-score with RELB subunit;p50 subunit. Moreover, the binding signal is 0.614 z-score in the test with RELB subunit;p52 subunit, 0.492 z-score in [3] and 0.746 z-score in test [4].
For the sequence AGAGGCGTCCC, the binding signal in the test with RELARELA (p65 homodimer) is -0.0545 z-score; in the test with p50p50 homodimer, -0.0189 z-score; with p52p52 homodimer, 0.07 z-score; in test [1] it was -0.193 z-score; in test [2] it was -0.01 z-score; with RELB subunit;p50 subunit it was 0.139 z-score. The results for the binding signal (with RELB subunit;p52 subunit; in test [3]; in test [4]) were 0.267 z-score, -0.234 z-score and -0.17 z-score, respectively.
AAAGGCACCCT: the binding signal with RELARELA (p65 homodimer) was -1.13 z-score; with p50p50 homodimer, -0.88 z-score; with p52p52 homodimer it was -0.454 z-score; in test [1], -0.697 z-score; in test [2], -0.787 z-score; in the test with RELB subunit;p50 subunit it was -0.685 z-score. The binding signal is -0.711 z-score in the test with RELB subunit;p52 subunit, -1.07 z-score in [3] and -0.741 z-score in [4].
As for GAAAATCTCCC, the binding signal with RELARELA (p65 homodimer) stood at 1.06 z-score; with p50p50 homodimer, 0.914 z-score; with p52p52 homodimer, 0.592 z-score; in [1], 0.875 z-score; in [2], 0.8 z-score; with RELB subunit;p50 subunit, 1.08 z-score. Also, the binding signal was 0.63 z-score in the test with RELB subunit;p52 subunit, 0.573 z-score in test [3] and 0.538 z-score in test [4].
Regarding AGAGATTTCCT, the binding signal with RELARELA (p65 homodimer) was 0.344 z-score; with p50p50 homodimer it was -0.498 z-score; in the test with p52p52 homodimer, -0.5 z-score; in [1], -0.403 z-score; in [2], -0.389 z-score; with RELB subunit;p50 subunit it was -0.762 z-score. The binding signal in the test with RELB subunit;p52 subunit was -0.49 z-score; in test [3] it was -0.209 z-score; in [4], -0.443 z-score.
Turning to GGAGATTCCCC, the binding signal worked out at 2.94 z-score in the test with RELARELA (p65 homodimer); 1.13 z-score with p50p50 homodimer; 2.51 z-score with p52p52 homodimer; 2.35 z-score in [1]; 2.22 z-score in test [2]; 2.06 z-score with RELB subunit;p50 subunit. Moreover, the results for the binding signal (with RELB subunit;p52 subunit; in test [3]; in [4]) were 2.22 z-score, 1.88 z-score and 2.2 z-score, respectively.
In the case of CGGTAACTCCC, the binding signal with RELARELA (p65 homodimer) was found to be 1.08 z-score; in the test with p50p50 homodimer it was 0.598 z-score; in the test with p52p52 homodimer, 1.03 z-score; in test [1] it was 0.774 z-score; in test [2] it was 0.795 z-score; with RELB subunit;p50 subunit, 0.459 z-score. In addition, the binding signal in the test with RELB subunit;p52 subunit was determined as 1.02 z-score; in [3], 0.555 z-score; in test [4], 0.833 z-score.
For CAGTAATTCCC, the binding signal with RELARELA (p65 homodimer) worked out at 2.18 z-score; in the test with p50p50 homodimer, 0.948 z-score; with p52p52 homodimer, 0.804 z-score; in test [1], 1.12 z-score; in test [2], 0.865 z-score; with RELB subunit;p50 subunit it was 0.722 z-score. For the same sequence, the binding signal in the test with RELB subunit;p52 subunit worked out at 0.71 z-score; in [3] it was 1.31 z-score; in test [4], 1.05 z-score.
